Laboratory results: PubChem BioAssay AID602474 (National Center for Advancing Translational Sciences (NCATS), 2012)
Results filed as inconclusive are left out. The source made the active and inactive calls. Calls follow the shape of the dose curve; as a rule, active = well fitted inhibition curve with a large enough effect; inconclusive = small, poorly fitted or top-dose-only effect; inactive = no such curve, though single readings can be large or run the other way.

Target: Luciferin 4-monooxygenase (Photinus pyralis) (UniProt P08659)
Sequence (P08659 whole entry, looked up): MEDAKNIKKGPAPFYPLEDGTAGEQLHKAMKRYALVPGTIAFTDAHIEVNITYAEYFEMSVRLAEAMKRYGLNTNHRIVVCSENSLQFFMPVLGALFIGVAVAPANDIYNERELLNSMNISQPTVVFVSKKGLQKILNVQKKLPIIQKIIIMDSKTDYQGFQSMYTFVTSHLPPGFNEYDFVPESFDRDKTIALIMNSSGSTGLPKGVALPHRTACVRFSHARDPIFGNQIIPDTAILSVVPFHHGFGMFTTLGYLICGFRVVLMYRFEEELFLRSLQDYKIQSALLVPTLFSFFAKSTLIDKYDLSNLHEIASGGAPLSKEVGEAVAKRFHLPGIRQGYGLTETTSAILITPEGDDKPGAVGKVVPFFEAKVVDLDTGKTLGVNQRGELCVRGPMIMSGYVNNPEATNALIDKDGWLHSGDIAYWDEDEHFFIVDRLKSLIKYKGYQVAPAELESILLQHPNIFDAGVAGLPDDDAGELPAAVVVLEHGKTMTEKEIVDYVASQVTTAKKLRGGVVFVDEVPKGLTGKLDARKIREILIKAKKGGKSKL
Assay: FLuc inhibitory activity for the follow-up compounds in a biochemical assay with a commercial detection reagent - BriteliteTM Plus (PerkinElmer)
Conditions: purified FLuc, Britelite Plus luminescence; series mostly up to 38.3 µM; activity change, negative = inhibition: at the top concentration
Description: NCGC Assay Overview: Firefly (Photinus pyralis) luciferase is one of the most commonly used transcriptional reporters. It is considered one of the more dynamically responsive reporters - that is, responsive to changes in reporter transcription - as it requires no post-translational modifications and is enzymatically active directly after protein synthesis (Wood, 1998). With no endogenous expression in mammalian cells and without the requirement of external excitation, it offers very little background signal, thus generally providing excellent signal to background for most assays. Previous profiling work to determine the prevalence of compounds that affect FLuc enzymatic activity (PubChem AID 411) identified that ~3% of the MLSMR library (then at ~72K) inhibited FLuc (Auld et al., 2008). […] Of the compounds identified in this profile that inhibited FLuc, 151 compounds were selected for further analysis, in an effort to better understand their mode of inhibiting FLuc. The assay described here was to determine the activity of the compounds in a FLuc assay that used a commercial formulation of detection reagent (BriteliteTM Plus; PerkinElmer).
NCGC Assay Protocol Summary: Reagents: Britelite Plus detection reagent; 50mM Tris acetate, pH 7.5; 10nM P. pyralis luciferase (Sigma #L9506) Control compounds used were two known firefly luciferase inhibitors (3-(5-(3-chlorophenyl)-1,2,4-oxadiazol-3-yl)benzoic acid and 5-(2-fluorophenyl)-3-phenyl-1,2,4-oxadiazole), and DMSO. Assay Summary: Three microliters of buffer containing firefly luciferase (final concentrations: 50mM Tris acetate, 10nM P. pyralis luciferase) are dispensed into each well of a Greiner white, solid-bottom 1536-well format plate using a flying reagent dispenser (FRD). These assay plates were then treated with 23nL of compound or DMSO using a Kalypsys pin tool, which allows for delivery of a 12-point intraplate titration of each compound to the assay plate (quantitative HTS), with final compound concentrations ranging from approximately ~38uM to 0.2nM. Three microliters of 2X Britelite Plus detection reagent was then delivered by FRD to each well. Luciferase activity was then measured using a ViewLux CCD imager (PerkinElmer), with an average exposure time of 2-30 seconds (2X binning, medium/high gain).

| SMILES | Potency | activity change, negative = inhibition |
| --- | --- | --- |
| CN=c1scc(-c2ccccc2F)n1/N=C/c1ccc[nH]1 | 79.8 nM (active) | – |
| COc1ccc2nc(NC(=O)c3nc(S(=O)(=O)Cc4ccc(C)cc4)ncc3Cl)sc2c1 | – | -19.4% (inactive) |
| CCCC(=O)Nc1nc2ccc(OCC)cc2s1 | 79.8 nM (active) | – |
| Cc1ccc(C(=O)Nc2cccc(C(=O)O)c2)cc1S(=O)(=O)N1CCOCC1 | 11300 nM (active) | – |
| CCOc1ccc2nc(NC(=O)c3ccccn3)sc2c1 | 895 nM (active) | – |
| CC(C)c1ccc(C(=O)Nc2ccc(-c3nc4ccccc4s3)c(Cl)c2)cc1 | – | -49.5% (inactive) |
| Cc1cccc(C(=O)Nc2ccc(-c3nc4ccccc4s3)cc2Cl)c1 | – | -20.5% (inactive) |
| Cc1ccc2nc(-c3ccc(N)cc3)sc2c1 | 895 nM (active) | – |
| COc1ccc2nc(NC(=O)c3ccco3)sc2c1 | 1590 nM (active) | – |
| CCOc1ccc2nc(NC(=O)c3ccccc3)sc2c1 | 2520 nM (active) | – |
| Cc1ccc2nc(-c3ccc(NC(=O)CN4CCN(C(=O)c5ccco5)CC4)cc3)sc2c1 | 798 nM (active) | – |
| O=C(O)c1cccc(NC(=O)c2ccc(S(=O)(=O)c3ccccc3)cc2)c1 | – | -14.5% (inactive) |
| Cc1ccccc1C(=O)Nc1cccc(C(=O)Nc2ccccc2C(=O)O)c1 | – | 0.207% (inactive) |
| COc1ccc2nc(NC(=O)c3ccc(NS(=O)(=O)c4cccs4)cc3)sc2c1 | – | 55.4% (inactive) |
| COc1ccc(-c2nc3ccccc3s2)cc1NC(=O)c1ccc(F)cc1 | – | -25.6% (inactive) |
| COc1ccc(-c2nc3ccccc3s2)cc1O | 711 nM (active) | – |
| Cc1ccc(C(=O)Nc2ccc(C(=O)O)cc2)cc1S(=O)(=O)NCc1ccccc1 | – | -0.493% (inactive) |
| Nc1cccc(-c2nc3ccc(N)cc3s2)c1 | 798 nM (active) | – |

| SMILES | Potency | activity change, negative = inhibition |
| --- | --- | --- |
| O=C(O)c1cccc(NC(=O)c2ccccc2NC(=O)c2ccccc2F)c1 | – | -10.9% (inactive) |
| O=C(Nc1cccc(-c2nc3ccccc3s2)c1)C1=COCCO1 | – | -15% (inactive) |
| CCOC(=O)N1CCN(CC(=O)Nc2nc3ccc(OC)cc3s2)CC1 | – | 4.35% (inactive) |
| COc1cccc(-c2nc3ccccc3s2)c1 | 5650 nM (active) | – |
| Cc1ccc(S(=O)(=O)N2CCN(C(=O)c3ccccc3-c3nc4ccccc4s3)CC2)c(C)c1 | – | 14.2% (inactive) |
| O=C(Cc1ccccc1)Nc1ccccc1C(=O)Nc1ccc(C(=O)O)cc1 | – | -5.3% (inactive) |
| CC(C)c1ccc(-c2nc3ccccc3s2)cc1 | 22.5 nM (active) | – |
| O=C(O)c1cccc(NC(=O)c2cccc(NC(=O)C3CCCO3)c2)c1 (stereo not given) | 11300 nM (active) | – |
| Nc1ccc(-c2nc3ccc(C(=O)O)cc3s2)cc1 | 634 nM (active) | – |
| CC(=O)Nc1cccc(C(=O)Nc2ccccc2C(=O)O)c1 | – | -23.5% (inactive) |
| O=C(Nc1ccccc1C(=O)O)c1ccccc1 | – | -22.6% (inactive) |
| COc1ccc2nc(NC(=O)C3CCN(S(=O)(=O)c4cccnc4)CC3)sc2c1 | – | 37.8% (inactive) |
| COc1ccc(C(=O)Nc2ccccc2C(=O)Nc2ccc(C(=O)O)cc2)cc1 | 14200 nM (active) | – |
| O=C(O)c1ccc(NC(=O)c2ccccc2NC(=O)c2cccc(Br)c2)cc1 | – | 6.03% (inactive) |
| NC(=O)Cc1ccc2sc(-c3ccccc3)nc2c1 | 6340 nM (active) | – |
| O=C(Nc1cccc(-c2nc3ccccc3s2)c1)c1cc(-n2cnnc2)ccc1Cl | – | 19.7% (inactive) |
| O=C(O)c1ccc(NC(=O)c2ccccc2NC(=O)c2ccccc2Br)cc1 | – | -11.6% (inactive) |
